CYP2C9 activ: human CYP2C9 activators, primary screen, biochemical, luminescence. activation factor at 5 µM. recombinant CYP2C9, luciferin-H conversion; active compounds read high; factor 1 = untreated enzyme, 0 = blocked. AID 1024, 2008. 96,000 compounds, 1.4% hits;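 active = activation factor of 2 or more for CYP2C9 at a 5 µM dose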;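 note: 0 = sulfaphenazole-blocked wells and 1 = vehicle-only wells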
CYP2C19 act: human CYP2C19 activators, primary screen, biochemical, luminescence | Cytochrome P450 2C19 (Homo sapiens), P33261 | recombinant CYP2C19, luciferin-H EGE luminescence; active compounds read high; 0 = fully inhibited enzyme, 1 = untreated enzyme | activation factor at 5 µM | 96,000 tested, under 10 active;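 active = activation factor of at least 2 at 5 µM in the primary screen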;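 note: 0 = wells with 2.5 mM tranylcypromine and 1 = vehicle-only wells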
Target sequence (P33261 whole entry, looked up): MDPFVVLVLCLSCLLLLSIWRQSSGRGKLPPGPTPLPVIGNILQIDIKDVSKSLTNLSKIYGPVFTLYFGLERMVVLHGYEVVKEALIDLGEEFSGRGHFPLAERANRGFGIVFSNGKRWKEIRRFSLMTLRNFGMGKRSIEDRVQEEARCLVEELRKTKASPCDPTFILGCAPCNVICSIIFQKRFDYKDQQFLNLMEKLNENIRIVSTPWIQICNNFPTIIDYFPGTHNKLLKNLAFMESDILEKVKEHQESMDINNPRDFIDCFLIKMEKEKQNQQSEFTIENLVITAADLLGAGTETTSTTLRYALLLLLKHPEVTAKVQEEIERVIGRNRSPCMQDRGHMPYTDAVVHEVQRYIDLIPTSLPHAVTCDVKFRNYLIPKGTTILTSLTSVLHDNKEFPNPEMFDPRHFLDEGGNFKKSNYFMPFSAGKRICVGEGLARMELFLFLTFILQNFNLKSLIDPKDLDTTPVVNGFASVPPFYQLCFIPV
CYP2C9 inhib: blockers of cytochrome P450 2C9 activity – biochemical, luminescence, ADME assay, primary screen; P11712; CYP2C9 Supersomes, luciferin-H conversion; inhibition, % at 5 µM; 96,000 compounds, 20% hits; AID 777, 2007;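 active = blocking of liver enzyme CYP2C9 beyond about 50% at 5 µM, limit read from the data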
CYP2C19 inhib: blockers of cytochrome P450 2C19 activity – biochemical, luminescence, ADME assay, primary screen. P33261. CYP2C19 Supersomes, luciferin-H EGE luminescence, 30 min. inhibition, % at 5 µM. 96,000 compounds, 21% hits. AID 778, 2007;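 active = CYP2C19 inhibition above a set limit at 5 µM in the primary screen, cut at about 50% in these data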;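 note: plate controls were negative control wells for no effect and 2.5 mM tranylcypromine positive control for full effect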
Cav3 T inh: Cav3.2 calcium influx blockers – cell-based, Fluo-4 calcium fluorescence, FDSS, MLSMR library, primary screen. AID 449739, 2010. 100,000 compounds, 4% hits. Voltage-dependent T-type calcium channel subunit alpha-1H (Homo sapiens), O95180. B-score at 10 µM. Cav3.2-expressing cells; active compounds read low;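 active = single-dose well whose peak fluorescence ratio is a statistical outlier from its plate by either plate-standardised score or position-corrected B-score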
Starred values were filed as active, the others as inactive; / = no result given. Hits are enriched below; roughly 27% of the tested compounds scored in any of these assays.

SMILES	CYP2C9 activ	CYP2C19 act	CYP2C9 inhib	CYP2C19 inhib	Cav3 T inh
COc1ccc(-c2csc(N(CCc3ccc(OC)c(OC)c3)C(=O)COc3ccccc3)n2)cc1	0.3	0.6	68.3*	37.8	-2.81
CC(Oc1ccc(Cl)cc1Cl)c1nc(-c2ccccn2)no1 (stereo not given)	0.1	0	92.1*	96.1*	-2.17
O=C(O)CCCC(=O)NCCCCc1ccccc1	1	1	2.3	-2.3	-1.79
O=C(CCCCn1c(=O)[nH]c2ccccc2c1=O)N1CCN(c2cccc(C(F)(F)F)c2)CC1	0.5	0.4	48.9	62.4*	-9.43*
COc1cc2c(cc1NC(=O)CCCN1C(=O)CCC1=O)oc1ccccc12	0.8	0.7	23.7	30.4	0.253
Cc1ccc(OCC(=O)N2CCN(c3ccc([N+](=O)[O-])c(N4CCOCC4)c3)CC2)cc1	0.4	0.7	57.1*	34.2	-0.952
COC(=O)CN(c1ccc2c(c1)OCCO2)S(=O)(=O)c1ccccc1	0.4	0.2	63.5*	83.8*	/
O=S(=O)(NCC(c1cccnc1)N1CCN(c2ccc(F)cc2)CC1)c1cc(F)ccc1F (stereo not given)	/	/	/	/	-0.224
COc1ccc2cc(/C=C/C(=O)c3ccco3)c(Cl)nc2c1	0.9	0.9	13.9	12.5	/
Cc1ccc(-c2n[nH]c3c2CCC3)cc1	0.6	0.3	43.0	66.1*	-0.806
COC(=O)C1=C(C(=O)OC)[C@@H]2N(C)c3ccc(OC)cc3[C@@]23C[C@@H](C(=O)OC)N=C3N1	/	/	/	/	0.952
COc1ccc(CNC(=O)COc2ccc([N+](=O)[O-])cc2)cc1	0.7	0.7	29.1	28.2	0.0206
Cc1c(NC(=O)CCN2C(=O)c3ccccc3C2=O)c(=O)n(-c2ccccc2)n1C	1.2	1.1	-16.1	-12.0	-1.13
COc1cc(OC)cc(C(=O)Nc2ccccc2NC(C)=O)c1	0.7	0.7	25.5	34.8	1.41
Cc1cc(O)c(C(C[N+](=O)[O-])c2ccc(Cl)cc2Cl)c(=O)o1 (stereo not given)	0	0.2	97.6*	77.1*	0.924
CCn1ncc(C2=NOC(C(=O)Nc3cnn(C45CC6CC(CC(C6)C4)C5)c3)C2)c1C (stereo not given)	0.9	0.9	11.4	10.3	-2.32
Cc1ccc(C(=O)Nc2cc(C(F)(F)F)ccc2N2CCCCC2)cc1[N+](=O)[O-]	0.7	0.5	26.1	45.8	-3.13
CN1CCc2nc(SCC(=O)Nc3ccc(Cl)cc3)c(C#N)cc2C1	/	/	/	/	1.2
CNc1oc(Cc2cccc3ccccc23)nc1C#N	0.7	0	34.5	95.7*	1.87
CN(C)c1ccc(/C=C/C(=O)c2cccc(Br)c2)cc1	0.6	0.1	44.3	92.9*	-7.48*
CCOc1ncccc1C(=O)OCC(=O)Nc1cc(C(=O)OC)ccc1C(=O)OC	0.8	1	16.2	-2.0	/
O=c1[nH]c(CN2CCN(Cc3ccc4c(c3)OCO4)CC2)nc2ccccc12	/	/	/	/	-0.288
Cn1nnnc1SCCNC/C=C/c1ccccc1	0.9	0.2	8.3	79.5*	0.582
O=C(CN1C(=O)CCS(=O)(=O)c2ccccc21)Nc1cccc(F)c1	1.2	1.1	-21.2	-11.7	-0.0178
CCc1c(C)nc(SCC(=O)CC(=O)OC(C)C)c(C#N)c1C	0.6	0.2	35.7	77.0*	-3.27
SMILES	CYP2C9 activ	CYP2C19 act	CYP2C9 inhib	CYP2C19 inhib	Cav3 T inh
O=S(=O)(c1ccc(F)cc1)N(CCO)CC(O)Cn1c2ccccc2c2ccccc21 (stereo not given)	0.4	0	57.0*	96.6*	-2.45
O=C(NCc1cccs1)C1CCCN(c2ncccn2)C1 (stereo not given)	1.2	0.5	-17.5	52.8*	-0.84
CCCCCCn1c(CN2CCCCC2CC)nc2c1c(=O)n(C)c(=O)n2C (stereo not given)	0.8	0.9	17.8	5.5	-3.78
Cc1nnc2c(NC(C)C)nc3ccccc3n12	0.6	1	36.6	1.5	1.08
CSc1nc2c(c(C(F)(F)F)n1)CC(C)CC2 (stereo not given)	1.1	1	-6.5	-0.7	0.879
Cc1cc(N2CCC(C(=O)NC3CC3)CC2)nc(-c2ccccc2)n1	0.9	0.6	6.3	37.3	1.19
CCN(CC)CCNC(=O)c1c(C)oc2cc(Br)c(OC)cc12	0.7	0.9	27.6	11.9	1.92
N#Cc1nc(COc2ccc(Cl)cc2)oc1N1CCCCCC1	0	0.1	97.0*	89.1*	-5.02*
O=S(=O)(c1ccc(Br)s1)N1CCC(Cc2ccccc2)CC1	0.4	0.9	55.6*	11.5	-1.96
COc1cccc(CC(NC(C)=O)C(=O)NC2CCN(c3nc(C)cc(C)c3C#N)CC2)c1 (stereo not given)	0.7	0.3	27.9	67.3*	1.96
CCCCn1nnnc1SCC(=O)N1CCCC1	1.1	1	-8.9	1.1	0.813
Cn1c(=O)oc2cc(S(=O)(=O)N3CCCc4ccccc43)ccc21	1.2	0.7	-19.8	29.0	-0.374
CCCCCCCOc1ccc(OC(=O)c2cccnc2)cc1	0.2	0.3	76.8*	66.0*	-0.0194
CCn1nnc(C(=O)O)c1C(=O)O	1.2	1.2	-21.1	-24.5	0.0325
CCOc1ccc(S(=O)(=O)Nc2ccccc2SC)c2cccnc12	0.3	1	70.9*	2.9	-0.0598
Cc1ccc(C)c(S(=O)(=O)Nc2ccccc2C(=O)Nc2ccccc2N2CCOCC2)c1	0	0.1	97.1*	94.3*	-4.9*
Cc1ccc(C)n1CCN1CCN(C(=O)c2ccco2)CC1	1	1	1.1	4.3	0.139
O=C(Nc1ccc2c(c1)OCO2)Oc1ccccc1	1	0.4	1.5	62.2*	-0.128
O=C(COC(=O)c1cccc(S(=O)(=O)N2CCc3ccccc3C2)c1)NCc1ccco1	0.6	0.7	41.8	28.2	/
COc1ccc(NC(=O)CSC2=C(C#N)C(c3ccco3)C(C(=O)Nc3nc4ccccc4s3)=C(C)N2)cc1 (stereo not given)	/	/	/	/	-1.47
CC[C@@H](C)[C@H](NC(=O)OC(C)(C)C)c1nnc(S(=O)(=O)Cc2cc(C)ccc2C)o1	0.6	0.8	41.0	21.0	-0.669
O=C(NCCCn1ccnc1)c1cn(Cc2ccc(F)cc2)nn1	0.4	0.1	59.6*	94.3*	0.0964
CCOC(=O)c1c(C)[nH]c(C(=O)OC/C(O)=C(\C#N)c2nc3ccccc3[nH]2)c1C	0.2	0.4	81.4*	58.1*	-1.58
C=CCn1c(SCC2=C(C(=O)OCC)C(C)NC(=O)N2)nnc1C1CCCCC1 (stereo not given)	1.1	0.9	-9.2	13.0	0.304
COc1ccc(NC(=O)C2=C(C)Nc3ncnn3C2c2ccccc2C(F)(F)F)c(OC)c1 (stereo not given)	0.5	0.6	45.1	38.5	/
c1ccc(N2CCN(c3ccc4nncn4n3)CC2)nc1	0.2	0.1	78.6*	89.1*	-0.041
CCN(CC)C(c1ccc(C)cc1)c1nnnn1C1CCCCC1 (stereo not given)	0.2	0.1	77.8*	95.0*	-2.07
COC(=O)c1ccc(NC(=O)CSc2nnc(CNc3ccc(F)cc3)n2C)cc1	0.6	0.8	40.5	15.4	-1.15
CSc1nnc2c3ccccc3c3ccccc3c2n1	1	0.7	0.4	28.5	/
C[C@@H]1CC[C@]2(O[C@@H](CCO)C[C@@H](O)[C@@H]2O)O1	/	/	/	/	0.274

Source: PubChem BioAssay
